Laboratory results published in PubChem BioAssay (NCATS).
Records with an inconclusive call do not appear. Unmarked numbers belong to inactive results. Active and inactive are the calls of the source. Calls come from the whole dose curve; as a rule, active = well fitted cell-killing curve with a large enough effect; inconclusive = small, poorly fitted or top-dose-only effect; inactive = flat fitted curve, though single readings scatter.

experiment: Quantitative highthroughput screen to assess conditional lethalithy of NOMO1 cells grown in RPMI1640 with untreated serum (RPMI+s) (AID 1963876); details: NOMO1 AML cells in RPMI+serum, CellTiter-Glo viability, 48 h; series mostly up to 45.8 µM; viability: at the top concentration; note: nearly all actives have a fitted effect of over 35% in size;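 for viability: 100% = DMSO wells and 0% = empty wells without cells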
In short: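 Each medium arm—HPLM with 10% dialyzed FBS, or RPMI1640 with 5 mM glucose and 10% untreated or dialyzed FBS—was screened against an 11-point, 3-fold compound titration for 48 h at 37 °C, with CellTiter-Glo luminescence as endpoint.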
Potency is the fitted concentration of half-maximal effect.

| SMILES | Potency | viability [%] |
| --- | --- | --- |
| NS(=O)(=O)OC[C@@H]1C[C@@H](n2ccc3c(N[C@H]4CCc5ccccc54)ncnc32)C[C@H]1O | 0.526 µM (active) |  |
| CCC(=O)N[C@H]1CC[C@H](C(=O)N(C)c2ccc(-c3nc4ccccc4o3)cc2)C1 |  | 104 |
| CCNC(=O)[C@H]1O[C@@H](n2cnc3c(N)nc(NCCc4ccc(CCC(=O)O)cc4)nc32)[C@H](O)[C@H]1O |  | 96.1 |
| CC(C)(C)OC(=O)N[C@H]1CCCCCC=C[C@@H]2C[C@@]2(C(=O)NS(=O)(=O)C2CC2)NC(=O)[C@@H]2C[C@@H](OC(=O)N3Cc4cccc(F)c4C3)CN2C1=O |  | 98.9 |
| CC(C)CN(C[C@@H](O)[C@H](Cc1ccccc1)NC(=O)O[C@H]1CO[C@H]2OCC[C@H]21)S(=O)(=O)c1ccc(N)cc1 |  | 101 |
| Cc1nc(NC(=O)N2CCC[C@@H]2C(N)=O)sc1-c1ccnc(C(C)(C)C(F)(F)F)c1 | 2.96 µM (active) |  |
| CC(C)(C)NC(=O)[C@H]1CN(Cc2cccnc2)CCN1C[C@@H](O)C[C@@H](Cc1ccccc1)C(=O)N[C@H]1c2ccccc2C[C@H]1O |  | 83.5 |
| Cc1c(Cn2c(C)nc3c(C(=O)O)cc(N4CCOCC4)cc32)cccc1C(F)(F)F |  | 72.6 |
| C=CC1=C(C(=O)O)N2C(=O)[C@@H](NC(=O)C(=NO)c3csc(N)n3)[C@H]2SC1 |  | 110 |
| C[C@]12CCC(=O)C=C1CC[C@@H]1[C@H]2[C@@H](O)C[C@@]2(C)[C@H]1CC[C@]2(O)C(=O)CO |  | 108 |
| O=c1c2ccccc2nc2n1CCc1c-2[nH]c2ccccc12 |  | 92.3 |
| CC1(C)OC2CC3C4CC(F)C5=CC(=O)C=CC5(C)C4C(O)CC3(C)[C@]2(C(=O)CO)O1 (stereo not given in full) |  | 102 |
| O=C1Nc2ccc(I)cc2C1=Cc1cc(Br)c(O)c(Br)c1 |  | 95.3 |
| CC(=O)OCC(=O)[C@@]12N=C(C)O[C@H]1C[C@H]1[C@@H]3CCC4=CC(=O)C=C[C@]4(C)[C@@H]3[C@@H](O)C[C@@]12C |  | 96.5 |
| COC1=C2C[C@@H](C)C[C@H](OC)[C@@H](O)[C@@H](C)C=C(C)[C@H](OC(N)=O)[C@@H](OC)C=CC=C(C)C(=O)NC(=CC1=O)C2=O | 23.5 µM (active) |  |
| CN(N=O)C(=O)N[C@H]1C(O)OC(CO)[C@@H](O)[C@H]1O (stereo not given in full) |  | 95.4 |
| OCC(O)C(O)C(O)CO (stereo not given) |  | 99 |
| Cc1ccc(C2=Nc3ccc(Cl)cc3OC2)cc1 |  | 90.9 |
| Cc1cc(CS(=O)(=O)c2ccccc2)cc(OCc2ccc(CN3CCC[C@H]3CO)cc2)c1 | 1.05 µM (active) |  |
| C=CCNC1=C2C[C@@H](C)C[C@H](OC)[C@@H](O)[C@@H](C)C=C(C)[C@H](OC(N)=O)[C@@H](OC)C=CC=C(C)C(=O)NC(=CC1=O)C2=O | 5.26 µM (active) |  |

| SMILES | Potency | viability [%] |
| --- | --- | --- |
| CNC(=O)[C@H](CC1=CN=C2C=CCC=C12)NC(=O)[C@@H](CC(=O)NO)CC(C)C | 8.33 µM (active) |  |
| NC(=O)c1cccc(N)c1 |  | 114 |
| O=C(C=Cc1ccc(/C=C/C(=O)Nc2ccc(C3=NCCN3)cc2)cc1)Nc1ccc(C2=NCCN2)cc1 |  | 114 |
| CC(=O)[C@]1(O)Cc2c(O)c3c(c(O)c2[C@@H](O[C@H]2C[C@H](N)[C@@H](O)[C@H](C)O2)C1)C(=O)c1ccccc1C3=O | 2.96 µM (active) |  |
| COc1ccc2ccc(=O)oc2c1CC=C(C)C |  | 96.5 |
| COc1ccc(C(C)=O)c(O)c1 | 2.64 µM (active) |  |
| Cn1cc(-c2ccc3nnc(C(F)(F)c4ccc5ncccc5c4)n3n2)cn1 |  | 96.4 |
| Fc1ccc(C(c2ccc(F)cc2)N2CCN(CC=Cc3ccccc3)CC2)cc1 |  | 102 |
| N#CC(=C(O)c1ccc(Cl)cc1Cl)c1nc2cc(Cl)ccc2c(=O)[nH]1 |  | 98.2 |
| CC(C)c1nn(-c2c(Cl)cccc2Cl)c2nc(Cc3ccc(OCCO)cc3)[nH]c(=O)c12 | 0.118 µM (active) |  |
| NC(=O)c1nnn(Cc2cc(Cl)c(C(=O)c3ccc(Cl)cc3)c(Cl)c2)c1N |  | 93.3 |
| OC(CN1CCN(c2cccc(Cl)c2)CC1)C(c1ccccc1)c1ccccc1 (stereo not given) | 0.935 µM (active) |  |
| Cc1ccc(Nc2cc(-c3cccc(N4C(=O)c5ccccc5C4=O)c3)ncn2)cc1NS(C)(=O)=O |  | 100 |
| C=C1C[C@@]2(O)O[C@@]3(C[C@H]2C(C)C)[C@H](C)CC[C@H]13 |  | 110 |
| CC(C=CC=C(C)C=CC1=C(C)CCCC1(C)C)=CC=CC=C(C)C=CC=C(C)C=CC1=C(C)CCCC1(C)C |  | 96.8 |
| N#CC(=C1Nc2ccccc2S1)c1ccnc(OCc2ccc(CN3CCOCC3)cc2)n1 | 8.33 µM (active) |  |
| C[C@H]1[C@H](O)O[C@@H]2O[C@@]3(C)CC[C@@H]4[C@H](C)CC[C@@H]1[C@@]24OO3 | 1.87 µM (active) |  |
| COc1ccc(-c2cc(=O)c3c(O)cc(O[C@@H]4O[C@H](CO[C@@H]5O[C@@H](C)[C@H](O)[C@@H](O)[C@@H]5O)[C@@H](O)[C@H](O)[C@@H]4O)cc3o2)cc1O |  | 93.1 |
| Nc1nc(=O)n([C@H]2CSC(CO)O2)cc1F (stereo not given in full) |  | 99.9 |
| COc1ccc2cc1Oc1ccc(cc1)C[C@H]1c3cc(c(OC)cc3CCN1C)Oc1c(OC)c(OC)cc3c1[C@H](C2)N(C)CC3 |  | 87 |
